# Measurements published in PubChem BioAssay (NCATS).
# Results filed as inconclusive are left out. Activity calls are given as the source filed them. The call rests on the fitted dose curve; in most records, active means well fitted curve in the direction sought with a large enough effect; inconclusive means small, poorly fitted or top-dose-only effect, or another doubt; inactive means no such curve, though single readings can be large; an effect the other way counts as inactive or inconclusive.
# Tests used:
# [1] = target: Rap guanine nucleotide exchange factor 3 (Homo sapiens) (UniProt O95398); assay: Counterscreen qHTS for antagonist of cAMP-regulated guanine nucleotide exchange factor 3 (EPAC1) (AID 1645888); settings: Rap1B-BODIPY-GDP nucleotide exchange, fluorescence; series mostly up to 30.8 µM;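 further: fluorescence loss as bound BODIPY-GDP is released from Rap1B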
# Chain of Rap guanine nucleotide exchange factor 3 (Homo sapiens) (O95398 whole entry, looked up): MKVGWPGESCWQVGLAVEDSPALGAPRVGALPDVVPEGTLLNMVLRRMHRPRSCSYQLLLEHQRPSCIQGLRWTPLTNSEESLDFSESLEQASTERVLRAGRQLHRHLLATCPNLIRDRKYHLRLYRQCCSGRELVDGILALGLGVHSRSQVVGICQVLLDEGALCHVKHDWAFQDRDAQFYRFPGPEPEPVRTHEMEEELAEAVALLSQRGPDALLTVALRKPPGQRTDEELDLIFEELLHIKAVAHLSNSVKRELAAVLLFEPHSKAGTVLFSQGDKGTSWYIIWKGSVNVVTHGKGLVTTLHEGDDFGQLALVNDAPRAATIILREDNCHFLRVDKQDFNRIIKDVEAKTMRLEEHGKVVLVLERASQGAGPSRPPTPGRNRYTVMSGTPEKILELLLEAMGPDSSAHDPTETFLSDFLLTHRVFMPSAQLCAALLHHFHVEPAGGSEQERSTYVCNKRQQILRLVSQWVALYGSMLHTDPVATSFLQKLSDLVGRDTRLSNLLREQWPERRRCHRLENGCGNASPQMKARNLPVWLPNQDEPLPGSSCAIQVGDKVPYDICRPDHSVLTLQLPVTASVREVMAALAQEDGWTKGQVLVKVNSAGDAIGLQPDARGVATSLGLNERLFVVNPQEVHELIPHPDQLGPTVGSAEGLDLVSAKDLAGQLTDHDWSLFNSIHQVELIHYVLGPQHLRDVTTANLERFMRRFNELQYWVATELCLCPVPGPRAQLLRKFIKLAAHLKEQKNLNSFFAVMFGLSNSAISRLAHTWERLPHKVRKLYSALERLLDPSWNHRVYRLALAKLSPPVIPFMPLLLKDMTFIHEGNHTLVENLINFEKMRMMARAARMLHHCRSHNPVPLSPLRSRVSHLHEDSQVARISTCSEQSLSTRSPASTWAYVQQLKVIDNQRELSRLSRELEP
# How it was run: (§1)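 Rap1B–BODIPY-GDP (250 nM) with 50 uM GDP; compounds pin-transferred to 9.74 nM–152 uM final (activator) or from 7.32 nM upwards (inhibitor). Fluorescence Ex/Em 480/540 nm read at 5 and 30 min, then after adding cAMP or buffer, at room temperature.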
# [2] = target: Rap guanine nucleotide exchange factor 3 (Homo sapiens) (UniProt O95398); assay: Counterscreen qHTS for agonist of cAMP-regulated guanine nucleotide exchange factor 3 (EPAC1) (AID 1645889); settings: EPAC1 Rap1B-BODIPY-GDP exchange, fluorescence; series mostly up to 30.8 µM; further: nearly all actives have a fitted effect of over 40% in size
# How it was run: as §1
Structure (SMILES),outcome [1],outcome [2]
Cn1cc(C2=C(c3ccc(Cl)cc3Cl)C(=O)NC2=O)c2ccccc21,inactive,
O=C1C(SCCO)=C(SCCO)C(=O)c2ccccc21,inactive,
N#C/C(=C\c1ccc(O)c(O)c1)C(=O)c1ccc(O)c(O)c1,,inactive
